Values joined by “and” are separate entries in the source; they are usually repeats but may differ in a detail not shown here. Equal entries are not always repeated. Inconclusive results are not listed. Entries that show only a call come without a potency. Active and inactive are the calls of the source. Calls come from the whole dose curve.
Key:
[1] = Cytotoxicity counterscreen for inhibitors of SARS-CoV-2 cell entry (AID 1645845); note: nearly all actives have a fitted effect of over 50% in size
Procedure, shortened: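 Counterscreen run in the same HEK293-ACE2 line as the pseudotyped-particle entry assay, without particles. Viability after 48 h at 37 C was read as ATP luminescence, scaled between cell-containing and cell-free wells.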

[2] = Primary qHTS to identify inhibitors of SARS-CoV-2 cell entry (AID 1645846); settings: activity change, negative = inhibition: at 57.1 µM (top of the series) unless noted; note: nearly all actives have a fitted effect of over 45% in size; note: potency is the fitted concentration of half-maximal effect
Procedure, shortened: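 Using luciferase-reporting pseudoviruses carrying Wuhan-Hu-1 spike, the screen tracks entry into stably ACE2-expressing cells over 48 hr. Activity is expressed relative to spike particles versus particles lacking any fusion protein.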

| SMILES | Potency [1] | activity change, negative = inhibition [2] | Potency [2] |
| --- | --- | --- | --- |
| N[C@H]1CN(c2c(F)cc3c(=O)c(C(=O)O)cn(C4C[C@@H]4F)c3c2Cl)CC12CC2 (some centres undefined) | inactive | -17.4% | – |
| CC(=O)OCC(=O)Nc1cc(C#N)cc(NC(=O)COC(C)=O)c1Cl | inactive | – | inactive |
| CC(=O)OC[C@H]1O[C@@](COC(C)=O)(O[C@H]2O[C@H](COC(C)=O)[C@@H](OC(C)=O)[C@H](OC(C)=O)[C@H]2OC(C)=O)[C@@H](OC(C)=O)[C@@H]1OC(C)=O | inactive | -0.185% | – |
| CCOc1ccc2nc(S(N)(=O)=O)sc2c1 | inactive | – | inactive |
| C#CCN(C)Cc1ccccc1 | inactive | – | inactive |
| CN1CCCN=C1COC(=O)C(O)(c1ccccc1)C1CCCCC1 (centres undefined) | inactive | 4.25% | – |
| CN1CCOC(c2ccccc2)c2ccccc2C1 (centres undefined) | inactive | – | inactive |
| CC(C)(C)C(=O)OCOC(=O)[C@@H]1N2C(=O)[C@@H](NC(=O)[C@H](N)c3ccccc3)[C@H]2SC1(C)C | inactive | -12.4% | – |
| C[C@@H](C1=C(CCN(C)C)Cc2ccccc21)c1ccccn1 | inactive | -25.9% | – |
| O=C1O[C@H]([C@@H](O)CO)C(O)=C1O | inactive | – | inactive |
| FC(F)(F)C(Cl)Br (centres undefined) | inactive | -18.5% | – |
| CC(=O)OCC1=C(C(=O)O)N2C(=O)[C@@H](NC(=O)CSc3ccncc3)[C@H]2SC1 | inactive | – | inactive |
| CCCC(=O)O[C@]1(C(=O)CC)CC[C@H]2[C@@H]3CCC4=CC(=O)CC[C@]4(C)[C@H]3[C@@H](O)C[C@@]21C | inactive | – | inactive |
| O=S1(=O)OC(c2ccc(O)cc2)(c2ccc(O)cc2)c2ccccc21 | inactive | 4.87% | – |
| CC(COc1ccccc1)NC(C)C(O)c1ccc(O)cc1 (centres undefined) | inactive | – | inactive |
| O=C(NN1CCCC1)NS(=O)(=O)c1ccc(Cl)cc1 | inactive | – | inactive |
| O=C1OC(c2ccc(O)cc2)(c2ccc(O)cc2)c2ccccc21 | inactive | – | inactive |
| CCOC(=O)[C@H](CCc1ccccc1)N[C@H]1CCc2ccccc2N(CC(=O)O)C1=O | inactive | -24.9% | – |
| NCCc1ccc(O)c(O)c1 | inactive | -18% and -6.68% | – |

| SMILES | Potency [1] | activity change, negative = inhibition [2] | Potency [2] |
| --- | --- | --- | --- |
| C[C@@H]1C[C@H]2[C@@H]3CCC4=CC(=O)C=C[C@]4(C)[C@@]3(Cl)[C@@H](O)C[C@]2(C)[C@@]1(OC(=O)c1ccco1)C(=O)CCl | inactive | -22.6% | – |
| C#C[C@]1(O)CC[C@H]2[C@@H]3CCC4=CC(=O)CC[C@@H]4[C@H]3CC[C@@]21C | inactive | 3.31% | – |
| CC(C)NCCCC1(C(N)=O)c2ccccc2-c2ccccc21 | inactive | – | inactive |
| CCOC(=O)c1cc(=O)c2c(OCC(COc3cccc4oc(C(=O)OCC)cc(=O)c34)OC(=O)[C@@H](N)CCCCN)cccc2o1 | inactive | – | inactive |
| CC1(C)O[C@@H]2C[C@H]3[C@@H]4C[C@H](F)C5=CC(=O)CC[C@]5(C)[C@H]4[C@@H](O)C[C@]3(C)[C@]2(C(=O)CO)O1 | inactive | – | inactive |
| CCCN(CCC)C(=O)C(CCC(=O)OCCCN1CCN(CCOC(=O)Cc2c(C)n(C(=O)c3ccc(Cl)cc3)c3ccc(OC)cc23)CC1)NC(=O)c1ccccc1 (centres undefined) | inactive | – | 28.2 µM (active) |
| C[C@]12C=CC(=O)C=C1CC[C@H]1[C@@H]3C[C@@H](O)[C@](O)(C(=O)CO)[C@@]3(C)C[C@H](O)[C@@]12F | inactive | 4.58% | – |
| c1ccc(CNCCNCc2ccccc2)cc1 | inactive | -30.1% | – |
| CC[N+](CC)(CC(=O)Nc1c(C)cccc1C)Cc1ccccc1 | inactive | – | inactive |
| C/C(=N/NC(=O)c1ccncc1)C(=O)O | inactive | -2.02% | – |
| CCCCCC1Nc2cc(C(F)(F)F)c(S(N)(=O)=O)cc2S(=O)(=O)N1 (centres undefined) | inactive | – | inactive |
| C[N+]1(CC2COC(c3ccccc3)(C3CCCCC3)O2)CCCCC1 (centres undefined) | inactive | -2.6% | – |
| COc1ccccc1N1CCN(CCCNc2cc(=O)n(C)c(=O)n2C)CC1 | inactive | -0.464% | – |
| CCOC(=O)OC(C)OC(=O)[C@@H]1N2C(=O)[C@@H](NC(=O)[C@H](N)c3ccccc3)[C@H]2SC1(C)C (some centres undefined) | inactive | -12.7% | – |
| N[C@@H](Cc1c[nH]c2ccc(O)cc12)C(=O)O | inactive | – | inactive |
| CCCCCCCCCCCCCCCCCCOCC(O)CO (centres undefined) | inactive | 2.2% | – |
| FC(F)(F)C(F)(F)C(F)(F)C(F)(F)C(F)(F)C(F)(F)C(F)(F)C(F)(F)Br | inactive | -12.9% | – |
| C[C@H](CCC(=O)O)[C@H]1CC[C@H]2[C@@H]3C(=O)C[C@@H]4CC(=O)CC[C@]4(C)[C@H]3CC(=O)[C@]12C | inactive | – | inactive |
